{"source": "paper PMC13494018", "binders": {"B1": {"name": "d1r7_design_ppi_682_dldesign_0_cycle1_af2pred (protein)", "chain": "ATAEQIQQVKNYAKAAIQAVKNAAASDKAEALAVAKIFADALLKQGKLTTPEAAKEAEKAAKEILATAKALAA"}, "B2": {"name": "d1r8_design_ppi_87_dldesign_0_cycle1_af2pred (protein)", "chain": "NPLLEEARRAIEEAAKLVKTGTPEEAREALKRAAHELLRLAARSTDQAVAQKLITAAELVAKAAELVLTNPEEALKLVEEAL"}, "B3": {"name": "d1r7_design_ppi_677_dldesign_0_cycle0_af2pred (protein)", "chain": "VEEKIRGIEEAGRLGAEASPELAAEIEAFTKRAVEAARASGDEAVAGAALQAASLALIGAAWYAVDPEKGAAVLARARARLEALIA"}, "B4": {"name": "d1r7_design_ppi_889_dldesign_0_cycle1_af2pred (protein)", "chain": "SEELDRAGAQTLAEIVGKQAKKVAKAAKELSKEKGGELTPLAEKAEEAAKKAIKLAEEGASAEEIYKAAQEAQDLRLKAKAALKAAKA"}, "B5": {"name": "d1r7_design_ppi_806_dldesign_0_cycle1_af2pred (protein)", "chain": "AKEEALRTLKSAAELAKVAADIAANVDPELAKKAKELAEKAKKLAEEAKKASEEEAKKLLEEGKKLLEEVRALTAEVARLAVAA"}, "B6": {"name": "d1r7_design_ppi_522_dldesign_0_cycle1_af2pred (protein)", "chain": "DPNEKARQLMNDAFQQATKLRAAGAANPATAAQDTAQGVQAVNEAKKKAAELASPEYAGKIEEMAKQLTSIISV"}, "B7": {"name": "d1r8_design_ppi_150_dldesign_0_cycle1_af2pred (protein)", "chain": "SQAALVAAKGALALAKGIKAHVESNPNLPLEELEKLKEQLKTAEEMAKAAEKEAKKAGDKEVLEAAKKALEAIKEAKKALEEAIKKAK"}, "B8": {"name": "d1r7_design_ppi_873_dldesign_0_cycle1_af2pred (protein)", "chain": "SESIENQKKASEAMSEAIEAMAKAGFPISERNEVGKLGIEAMRLFQKSPEDPAALEEGKKKLAEVEKRLKEAKAA"}, "B9": {"name": "d1r7_design_ppi_562_dldesign_0_cycle1_af2pred (protein)", "chain": "SEKAEKLKKETLEKAEKAVKEAEASPDPKEGIKILSEAAREAARAAAESPEAGSAALALTVSAMEEFAAKARA"}, "B10": {"name": "d1r7_design_ppi_733_dldesign_0_cycle0_af2pred (protein)", "chain": "MEEALKALEEAEEAAREAGDEESAEILEKAREEVKAGTPSEGALTVARAAAEAVARARAAGNEDLADRVRALANRAIAALSRAAIA"}, "B11": {"name": "d1r7_design_ppi_869_dldesign_0_cycle0_af2pred (protein)", "chain": "GIGDELAKGEEYYRKSIELAKEGNKEEAKKYLEEAEAHYAAAAAAAEAQGNTALAAALRARAKARKEEAEKLIK"}, "B12": {"name": "d1r7_design_ppi_941_dldesign_0_cycle1_af2pred (protein)", "chain": "AADRAAAAAALGAAVEAYSELVKLAKEAIEKHGPKVAPEMEKLIAEAQKALAAAAKAAIAGDAKAAKAAAEKIKKLKEEAKKLLEE"}, "B13": {"name": "d1r8_design_ppi_80_dldesign_0_cycle0_af2pred (protein)", "chain": "AAAEAAAALAAARAALAAVRETLARAERGEATREEAGAAINAGMRTIAALNAVAARIPAAKAEFDALAGEILDAIRALAAAVR"}, "B14": {"name": "d1r7_design_ppi_855_dldesign_0_cycle0_af2pred (protein)", "chain": "SAAAAQARAVARMAAAAAESGVDAAEVLAVVTGAAQQLAADPAALQAMLDTLTALAAASTPEAAAVLAAAAAAVAAVLA"}, "B15": {"name": "d1r8_design_ppi_23_dldesign_0_cycle0_af2pred (protein)", "chain": "MEELAEEYIEEARRYAEEAERLAEQAGEAARPLARAARRALELAEENREDLELVKGQAEAARVFLEAARSRLEQLA"}, "B16": {"name": "d1r7_design_ppi_871_dldesign_0_cycle1_af2pred (protein)", "chain": "AAAAQTALRTAAAMYRSAAEMFEAGKTEDGLAAAKVAADVAANVPANKEFAAKTLKEITEAAKKDPAEAAKIAREAADYLDAQAAA"}, "B17": {"name": "d1r7_design_ppi_719_dldesign_0_cycle1_af2pred (protein)", "chain": "SGAQAAVAAAQANLRQAKQLLEEGDYEGALGHIKLAKLAADAAKKQATAAGDQAAIDQATALQKEAEELEKEAKKALE"}, "B18": {"name": "d1r7_design_ppi_529_dldesign_0_cycle1_af2pred (protein)", "chain": "DELEKAIKEAEKYIEELKKTIKEGVKNPEEALKLAEEAEKEGEKAAALGIVGAGVGQLAKAAAQALRNKIAA"}, "B19": {"name": "d1r8_design_ppi_218_dldesign_0_cycle1_af2pred (protein)", "chain": "PTPEELAAAYREVRELAERAVAGTPEEAKRYAERIAELVARAEERFGPGAGVLLRNVALAVARANPVAYEYVRAAL"}, "B20": {"name": "d1r7_design_ppi_941_dldesign_0_cycle0_af2pred (protein)", "chain": "AAAAAEAAEYLGKAVEYHKELEEAARRAIEKFGPEVEEEMEELLREAREALAKASQAAIAGDAEKTKEEMEKIKKIRERAKELLEK"}, "B21": {"name": "d1r7_design_ppi_815_dldesign_0_cycle0_af2pred (protein)", "chain": "MEDLEELLRLIAEAQRALKTDAEEGIKLAEEAAKKAEELGLEKAAKLLKEAAKAAKTDAEEGIRLLNQAATQAAREYSEK"}, "B22": {"name": "d1r8_design_ppi_139_dldesign_0_cycle1_af2pred (protein)", "chain": "AMSVGELMEVAKAEGAAVNAAAAALAAKDPAKAAALLDAYRAKVNAIIAEMSRTAIASGDFEAAAAAAAAKIKAAAKETLAALKAIA"}, "B23": {"name": "d1r8_design_ppi_233_dldesign_0_cycle1_af2pred (protein)", "chain": "GALEEAKEKKKEAEEIGKQALALAAQNPASRAQAGALQVELLKLSAEARRKAEEYKADPETREAAKAYEEAAKLASQKIVEVSQALV"}, "B24": {"name": "d1r7_design_ppi_937_dldesign_0_cycle1_af2pred (protein)", "chain": "GAAAEAAEREAKAALLKEVGAAAARMAPENPRLAAAGALGAARGLAALGYAEEGKAVLEETAAALPDPEEAARLRAAAAAL"}, "B25": {"name": "d1r7_design_ppi_733_dldesign_0_cycle1_af2pred (protein)", "chain": "VEEALKALEEAAKAAKEAGDEESAKILKEALEKVKAGTPAEGALTIAEKSAEAVKRALEKGNEELAEKILKLGQKAIAALSKAAIA"}, "B26": {"name": "d1r7_design_ppi_609_dldesign_0_cycle0_af2pred (protein)", "chain": "SELAEQALAAAESLIAEALRAAAEDPARAARLFASAKAVAEALKKIDPKLGEELLKKVEAAEAEAKAAIA"}, "B27": {"name": "d1r8_design_ppi_233_dldesign_0_cycle0_af2pred (protein)", "chain": "DDLEEARELLEEARRLGEQALALVAQNPAARAEGGALMLELLKLQAEARRRAAEYEADPEKAEAAEAYREAAELASQLVRQISQAAV"}, "B28": {"name": "d1r7_design_ppi_538_dldesign_0_cycle0_af2pred (protein)", "chain": "MEEVKKKAEEAKKEIEKLYEEALKYAKEGDIEKAAEYISKMREKGLEAAEEVPELAEEILAYTGRKALEALLELGKASL"}, "B29": {"name": "d1r8_design_ppi_128_dldesign_0_cycle0_af2pred (protein)", "chain": "EEEVKKAKEEAEKAIEEARETERRYFAEAGRNPANALAYLQAGLEELEKIAKELERKGEEEGGEAGKVYKEAAREIKERRERIAAALS"}, "B30": {"name": "d1r7_design_ppi_702_dldesign_0_cycle0_af2pred (protein)", "chain": "SAEKETNLANAKGYLALAKAYTKGATYYATKEGDLEKAKELYEKAKEASKLAIEAAAKAGPEAAAKAKAEADEIDKENEKALKEAE"}, "B31": {"name": "d1r7_design_ppi_719_dldesign_0_cycle0_af2pred (protein)", "chain": "SGAKAAIAAAKHNIKQAKKLLEEGDVEGALGHIKLAELATKAAEAEAKAAGDKEALKKAEELKKEVEELKKEAEKKKK"}, "B32": {"name": "d1r8_design_ppi_185_dldesign_0_cycle1_af2pred (protein)", "chain": "AAQAKALAAEADKLTEKARKLAKEGGDKEEVSKLLAEAAEKYAAAAEADPSTAFEYNARANLARFASQQNLEQAAKVAEAI"}, "B33": {"name": "d1r7_design_ppi_493_dldesign_0_cycle0_af2pred (protein)", "chain": "SMLKEKEEAEKKRERVEKLIKEAEEAAKEAEKIDPVSGRGLRGMVEAARRLMEEGNLEAAEKLAQVALDAAAGLAAAA"}, "B34": {"name": "d1r7_design_ppi_628_dldesign_0_cycle1_af2pred (protein)", "chain": "AEALLKEAEEVKARAAELAATGPEGIVEAAKLVAEMRRKGVENPEVRERVDALYREASAEIARQQRAWIAQQAAAR"}, "B35": {"name": "d1r7_design_ppi_640_dldesign_0_cycle1_af2pred (protein)", "chain": "AQQAVQQTQKVVDETKEVYERAKKEGSPEVAEKLKELLAQAQNNLQMAQAGGAEAAQLMYQNAKKIYEEAKKYAEEEIKKEKE"}, "B36": {"name": "d1r8_design_ppi_82_dldesign_0_cycle1_af2pred (protein)", "chain": "AAAAAKTAAKNVLKAVENFSKNAAAAGKASTPEEAARKLAEIEKFGEAGIAVAAADPEIAKKVKEVVDKAIAELKKAAA"}, "B37": {"name": "d1r7_design_ppi_855_dldesign_0_cycle1_af2pred (protein)", "chain": "SAAAAQARAVANTAAAAAKQGVPAEEVVALVEGAAKTLAGDPAALQAMIDTLAELAKASTPEAAATLNKAAEAVKKVLA"}, "B38": {"name": "d1r8_design_ppi_140_dldesign_0_cycle0_af2pred (protein)", "chain": "DVAAMKKEVEELKKKVEEVAKKAAESPEAQPYVNQAKGNAKSAELAAEGGDVALAKRFLKLAEEAMKKAEALI"}}, "molecular_target": "CD276, Q5ZPR3", "sequence (Q5ZPR3 whole entry)": "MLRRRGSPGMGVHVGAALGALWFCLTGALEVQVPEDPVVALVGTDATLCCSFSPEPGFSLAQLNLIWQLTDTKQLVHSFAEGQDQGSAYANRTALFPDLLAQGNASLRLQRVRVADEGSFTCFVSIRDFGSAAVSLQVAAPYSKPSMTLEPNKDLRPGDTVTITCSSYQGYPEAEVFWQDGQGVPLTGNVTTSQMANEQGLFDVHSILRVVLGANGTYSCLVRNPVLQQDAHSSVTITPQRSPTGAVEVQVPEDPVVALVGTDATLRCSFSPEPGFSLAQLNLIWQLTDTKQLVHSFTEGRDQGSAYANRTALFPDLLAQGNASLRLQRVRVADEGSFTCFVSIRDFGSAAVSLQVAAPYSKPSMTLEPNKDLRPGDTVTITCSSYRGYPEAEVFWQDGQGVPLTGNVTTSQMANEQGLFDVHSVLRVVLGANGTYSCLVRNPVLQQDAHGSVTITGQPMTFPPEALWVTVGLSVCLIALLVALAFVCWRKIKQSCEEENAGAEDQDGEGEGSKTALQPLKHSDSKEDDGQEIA", "note": "Unmarked numbers belong to inactive results. The rule behind the calls is not given here.", "data": [{"binder": "B1", "values": [{"measurement": "binding in a display sort", "value": "not found"}]}, {"binder": "B2", "values": [{"measurement": "binding in a display sort", "value": "not found"}]}, {"binder": "B3", "values": [{"measurement": "binding in a display sort", "value": "not found"}]}, {"binder": "B4", "values": [{"measurement": "binding in a display sort", "value": "not found"}]}, {"binder": "B5", "values": [{"measurement": "binding in a display sort", "value": "not found"}]}, {"binder": "B6", "values": [{"measurement": "binding in a display sort", "value": "not found"}]}, {"binder": "B7", "values": [{"measurement": "binding in a display sort", "value": "not found"}]}, {"binder": "B8", "values": [{"measurement": "binding in a display sort", "value": "not found"}]}, {"binder": "B9", "values": [{"measurement": "binding in a display sort", "value": "not found"}]}, {"binder": "B10", "values": [{"measurement": "binding in a display sort", "value": "not found"}]}, {"binder": "B11", "values": [{"measurement": "binding in a display sort", "value": "not found"}]}, {"binder": "B12", "values": [{"measurement": "binding in a display sort", "value": "not found"}]}, {"binder": "B13", "values": [{"measurement": "binding in a display sort", "value": "not found"}]}, {"binder": "B14", "values": [{"measurement": "binding in a display sort", "value": "not found"}]}, {"binder": "B15", "values": [{"measurement": "binding in a display sort", "value": "not found"}]}, {"binder": "B16", "values": [{"measurement": "binding in a display sort", "value": "not found"}]}, {"binder": "B17", "values": [{"measurement": "binding in a display sort", "value": "not found"}]}, {"binder": "B18", "values": [{"measurement": "binding in a display sort", "value": "not found"}]}, {"binder": "B19", "values": [{"measurement": "binding in a display sort", "value": "not found"}]}, {"binder": "B20", "values": [{"measurement": "binding in a display sort", "value": "not found"}]}, {"binder": "B21", "values": [{"measurement": "binding in a display sort", "value": "not found"}]}, {"binder": "B22", "values": [{"measurement": "binding in a display sort", "value": "not found"}]}, {"binder": "B23", "values": [{"measurement": "binding in a display sort", "value": "not found"}]}, {"binder": "B24", "values": [{"measurement": "binding in a display sort", "value": "binds (active)"}]}, {"binder": "B25", "values": [{"measurement": "binding in a display sort", "value": "not found"}]}, {"binder": "B26", "values": [{"measurement": "binding in a display sort", "value": "not found"}]}, {"binder": "B27", "values": [{"measurement": "binding in a display sort", "value": "not found"}]}, {"binder": "B28", "values": [{"measurement": "binding in a display sort", "value": "not found"}]}, {"binder": "B29", "values": [{"measurement": "binding in a display sort", "value": "not found"}]}, {"binder": "B30", "values": [{"measurement": "binding in a display sort", "value": "not found"}]}, {"binder": "B31", "values": [{"measurement": "binding in a display sort", "value": "not found"}]}, {"binder": "B32", "values": [{"measurement": "binding in a display sort", "value": "not found"}]}, {"binder": "B33", "values": [{"measurement": "binding in a display sort", "value": "not found"}]}, {"binder": "B34", "values": [{"measurement": "binding in a display sort", "value": "not found"}]}, {"binder": "B35", "values": [{"measurement": "binding in a display sort", "value": "not found"}]}, {"binder": "B36", "values": [{"measurement": "binding in a display sort", "value": "not found"}]}, {"binder": "B37", "values": [{"measurement": "binding in a display sort", "value": "not found"}]}, {"binder": "B38", "values": [{"measurement": "binding in a display sort", "value": "not found"}]}]}
